Screening data as filed in PubChem.
This excerpt belongs to a sample that is enriched for hits.
Giardia FBPA inh: Giardia lamblia aldolase inhibition. A8B2U2. purified Giardia FBPA. Potency, µM (series often up to 59.6 µM), inactives show at the top dose activity, negative = inhibition, usual class: inhibitors. 290,000 tested, 0.71% active. AID 2451; further: potency means the concentration at half of the fitted maximal effect; on the % scale 0 is the no-effect control and ±100 the full control effect; nearly all actives have a fitted effect of over 55% in size
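40 nM FBPA preincubated 10 min at RT with compound (up to 57.5 uM final), then substrate plus GAPDH/TPI/NAD/arsenate coupling and diaphorase/resazurin added. Fluorescence read after 20 min at RT, 525/598 nm.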
CHX counter: counter-screen hit for Shiga toxin inhibitors, cycloheximide. cell reporter, cycloheximide protein synthesis inhibition counterscreen. max response, %. 300,000 tested, 12% active. AID 2314; in the data active means max response mostly above about 13%, no sharp cut-off; inactive means mostly below about 14%; further: read at 38.3 µM for the half of the compounds with a filed dose; 0% is about no effect
LmPK inhibitor: blocks Leishmania mexicana pyruvate kinase activity; purified LmPK, Kinase-Glo ATP luminescence, 1 h; Potency, µM (titrated, usually from 57.5 µM), inactives show at the highest dose activity change, negative = inhibition, actives largely listed as inhibitors; 290,000 tested, 0.37% active; AID 1721; further: potency means the concentration at half of the fitted maximal effect; on the % scale 0 is the no-effect control and ±100 the full control effect
Target sequence (Q27686 whole entry, looked up): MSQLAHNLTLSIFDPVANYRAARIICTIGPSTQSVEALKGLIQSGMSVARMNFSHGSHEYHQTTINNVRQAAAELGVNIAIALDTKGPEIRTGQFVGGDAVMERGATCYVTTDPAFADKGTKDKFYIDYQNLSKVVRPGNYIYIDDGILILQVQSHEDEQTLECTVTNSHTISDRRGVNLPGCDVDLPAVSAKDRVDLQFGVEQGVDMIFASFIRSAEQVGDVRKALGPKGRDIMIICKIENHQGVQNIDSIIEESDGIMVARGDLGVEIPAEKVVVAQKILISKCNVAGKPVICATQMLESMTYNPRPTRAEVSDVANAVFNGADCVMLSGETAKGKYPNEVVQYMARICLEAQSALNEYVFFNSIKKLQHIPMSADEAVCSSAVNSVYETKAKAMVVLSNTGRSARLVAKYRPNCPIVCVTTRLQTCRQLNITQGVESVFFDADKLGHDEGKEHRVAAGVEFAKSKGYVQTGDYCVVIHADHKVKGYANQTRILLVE
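ATP generated from ADP (0.1 mM) and PEP (0.5 mM) by 0.1 nM LmPK over 1 h at room temperature (pH 7.2 imidazole buffer) was detected by coupled luciferase luminescence. Values were normalized to uninhibited and no-enzyme wells.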
Tb PYK inh: inhibitors of Trypanosoma brucei pyruvate kinase; Potency, µM (series often up to 76.8 µM), inactives show at the top dose activity, negative = inhibition, most hits filed as inhibitors; Q57TT1; AID 624173; TbPYK enzyme, Kinase-Glo Plus ATP luminescence, 45 min; 410,000 tested, 0.12% active; further: potency means the concentration at half of the fitted maximal effect; on the % scale 0 is the no-effect control and ±100 the full control effect; nearly all actives have a fitted effect of over 50% in size
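Activity of T. brucei pyruvate kinase was followed by Kinase-Glo Plus luminescence after the enzyme reacted 45 min at room temperature with 130 uM ADP (final) and substrate. Test compounds were added before ADP at multiple concentrations.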
Shiga inhibitor: inhibitors of Shiga toxin in Vero cells; Vero cells, Shiga toxin protein synthesis inhibition reporter; inhibition, % at 38.7 µM; 290,000 tested, 9.2% active; AID 2315; in the data active means inhibition mostly above about 28%, no sharp cut-off; inactive means mostly below about 43%; further: 0% is about no effect
Sm TGR block: S. mansoni TGR enzyme inhibition. Q962Y6. purified TGR, DTNB reduction, TNB absorbance 405 nm. 360,000 tested, 3% active. AID 485364. Potency, µM (highest dose often 114 µM), inactives show top-dose activity change, negative = inhibition, usual class: inhibitors; further: potency means the concentration at half of the fitted maximal effect; on the % scale 0 is the no-effect control and ±100 the full control effect; nearly all actives have a fitted effect of over 60% in size
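First, TGR (20 nM dispensed) and NADPH were mixed with compound. Second, a 15 min room-temperature incubation followed. Third, further NADPH and then DTNB were added to start the reaction. Finally, TNB absorbance was monitored kinetically.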
Numbers without * were called inactive; [ ] = dose if it differs, or a comment. Unless noted, the call rests on the fitted dose curve; in most records, active means well fitted curve in the direction sought with a large enough effect; inconclusive means small, poorly fitted or top-dose-only effect, or another doubt; inactive means no such curve, though single readings can be large; an effect the other way counts as inactive or inconclusive.

How did Cc1ccc(CNC(=O)C2CCC(=O)N(Cc3ccccc3F)C2)s1 (stereo not given) do in these assays?
Giardia FBPA inh: 1.5%; CHX counter: 31.5*; LmPK inhibitor: 3.9%; Tb PYK inh: 0.0%; Shiga inhibitor: 15.3; Sm TGR block: -26.1%

Results for CC[C@H](C)[C@H](NC(=O)[C@H](Cc1ccc(O)cc1)NC(=O)CNC(=O)[C@@H]1CCCN1C(=O)[C@H](CC(=O)O)NC(=O)[C@@H](N)CS)C(=O)NCC(=O)N[C@@H](CO)C(=O)N[C@@H](CCCN=C(N)N)C(N)=O ?
Giardia FBPA inh: -1.0%; CHX counter: -4.1; Shiga inhibitor: -3.6

Results for CCCn1c(C)cc(/C=C(\C#N)C(=O)OCC(=O)NC(=O)NCC)c1C ?
Giardia FBPA inh: 5.0%; CHX counter: 5.8; LmPK inhibitor: -0.3%; Tb PYK inh: 3.1%; Shiga inhibitor: 17.6; Sm TGR block: 5.9%

Results for Fc1ccccc1CNc1ccc(Cl)cc1 ?
Giardia FBPA inh: 1.3%; CHX counter: 28.5*; LmPK inhibitor: -6.8%; Tb PYK inh: 2.3%; Shiga inhibitor: 50.0*; Sm TGR block: 8.1%

Results for CCNc1nc(Oc2ccc(C(=O)OC)cc2)nc(N(C)C)n1 ?
Giardia FBPA inh: 1.8%; CHX counter: 4.0; LmPK inhibitor: -2.1%; Tb PYK inh: -2.0%; Shiga inhibitor: 8.7; Sm TGR block: 1.6%

What do the screens show for `O=C1CCC(=O)N1CCSC(=S)N1CCOCC1`?
Giardia FBPA inh: -1.1%; CHX counter: 8.2; LmPK inhibitor: -1.4%; Tb PYK inh: 6.6%; Shiga inhibitor: 40.8*; Sm TGR block: 10.0%

How did COc1ccccc1C(=O)NCc1ccco1 do in these assays?
Giardia FBPA inh: 1.1%; CHX counter: -1.1; LmPK inhibitor: 5.4%; Tb PYK inh: -2.8%; Shiga inhibitor: -6.5; Sm TGR block: inconclusive

How did CCC(CC)C(=O)Nc1ccccc1C(=O)OCc1cc(=O)n2nc(C3CCCCC3)sc2n1 do in these assays?
Tb PYK inh: -5.3%; Sm TGR block: -4.8%

What do the screens show for `CCN(CC)CCCN1C=C2C(=O)C(C)(OC(=O)c3cccs3)C(=O)C=C2C=C1CCCC(=O)OC` (stereo not given)?
Giardia FBPA inh: 7.9%[12.9 µM]; LmPK inhibitor: 2.7%[11.5 µM]

How did Cc1nnc(SCc2ccc(C(=O)O)cc2)s1 do in these assays?
Giardia FBPA inh: 7.4%; CHX counter: -6.0; LmPK inhibitor: -1.7%; Tb PYK inh: -5.3%; Shiga inhibitor: -6.9; Sm TGR block: -6.9%

What do the screens show for `O=C1OCC=C1NNC(=O)c1cccnc1`?
Giardia FBPA inh: -17.3%; CHX counter: -2.2; LmPK inhibitor: 0.1%; Tb PYK inh: 2.0%; Shiga inhibitor: -14.8; Sm TGR block: 39.8µM*

How did C=CC1=C2C=C(C3CC3)N(CCN3CCOCC3)C=C2C(=O)C(C)(OC(=O)c2ccco2)C1=O (stereo not given) do in these assays?
Giardia FBPA inh: inconclusive; LmPK inhibitor: -5.5%[11.5 µM]

What do the screens show for `NC(=O)c1ccc(NCC2CCCO2)c([N+](=O)[O-])c1` (stereo not given)?
Giardia FBPA inh: -3.3%; CHX counter: 25.6; LmPK inhibitor: -0.5%; Tb PYK inh: 0.6%; Shiga inhibitor: 10.3; Sm TGR block: -0.6%

How did CC1CCCCC1NC(=S)Nc1ccc(SC(F)F)cc1 (stereo not given) do in these assays?
Giardia FBPA inh: 0.4%; CHX counter: 35.1*; LmPK inhibitor: 5.5%; Tb PYK inh: -4.8%; Shiga inhibitor: 74.8*; Sm TGR block: -3.0%

What do the screens show for `COc1cc2cc(CCCOC(=O)c3cc(OC)c(OC)c(OC)c3)oc(=O)c2cc1OC`?
Tb PYK inh: 6.6%

How did O=C(NCC1COc2ccccc2O1)c1cc2ccccc2o1 (stereo not given) do in these assays?
Giardia FBPA inh: -3.5%; CHX counter: 31.0*; LmPK inhibitor: 1.8%; Tb PYK inh: -4.2%; Shiga inhibitor: 65.1*; Sm TGR block: -3.8%

How did Cc1ccc(/C=N/NC(=O)c2ccc(C(=O)N/N=C/c3ccc(C)s3)o2)s1 do in these assays?
Giardia FBPA inh: -0.6%; CHX counter: 1.3; LmPK inhibitor: 0.6%; Tb PYK inh: -1.2%; Shiga inhibitor: -2.8; Sm TGR block: -6.6%

How did COc1ccc(OCc2ccc(-c3nc(C#N)c(N4CCN(C)CC4)o3)o2)cc1 do in these assays?
Tb PYK inh: 0.2%; Sm TGR block: 0.1%

What do the screens show for `CS(=O)(=O)N1CCN(c2ccc(NC(=O)c3cc4ccccc4o3)cc2)CC1`?
Giardia FBPA inh: 8.6%; CHX counter: 18.8*; LmPK inhibitor: 4.0%; Tb PYK inh: -2.5%; Shiga inhibitor: 21.2; Sm TGR block: 1.7%

Results for O=C(Nc1ccccn1)c1ccc(Cl)s1 ?
Giardia FBPA inh: 3.7%; CHX counter: 62.2*; LmPK inhibitor: -7.1%; Tb PYK inh: 1.7%; Shiga inhibitor: 99.7*; Sm TGR block: -18.3%

How did Cc1nn(CC(=O)c2ccccc2Cl)c(C)c1[N+](=O)[O-] do in these assays?
Giardia FBPA inh: -0.8%; CHX counter: 47.9*; LmPK inhibitor: inconclusive; Tb PYK inh: 1.8%; Shiga inhibitor: 93.1*; Sm TGR block: -11.0%

What do the screens show for `CS(=O)(=O)Nc1ccc(C(=O)NCCC2=CCCCC2)cc1`?
Giardia FBPA inh: 11.0%; CHX counter: 55.3*; LmPK inhibitor: 0.9%; Tb PYK inh: -4.7%; Shiga inhibitor: 143.9*; Sm TGR block: 1.3%

How did CCCCOc1ccc(C(=O)NCC2(N3CCN(C)CC3)CCCCC2)cc1 do in these assays?
Tb PYK inh: 0.8%; Sm TGR block: -9.5%

Results for CCOC(=O)c1c(NC(=O)C2CCCCC2C(=O)O)sc2c1CCCCC2 (stereo not given) ?
Giardia FBPA inh: 29.9%; CHX counter: -5.0; LmPK inhibitor: 0.9%; Tb PYK inh: 0.1%; Shiga inhibitor: -18.6; Sm TGR block: 0.0%

What do the screens show for `COc1ccccc1N(Cc1ccccc1)S(=O)(=O)c1cccc(C(=O)Nc2ccccn2)c1`?
CHX counter: 25.4*; LmPK inhibitor: -5.0%; Tb PYK inh: -2.3%; Shiga inhibitor: 49.8*; Sm TGR block: -15.5%

What do the screens show for `Cc1ccccc1C(=O)Nc1ccc(Br)cn1`?
Giardia FBPA inh: -4.2%; CHX counter: 49.1*; LmPK inhibitor: inconclusive; Tb PYK inh: 6.9%; Shiga inhibitor: 90.5*; Sm TGR block: -13.1%

Results for CC(=O)Nc1cccc(-c2csc(Nc3ccccn3)n2)c1 ?
Giardia FBPA inh: -1.1%; CHX counter: 44.5*; LmPK inhibitor: -9.2%; Tb PYK inh: 0.0%; Shiga inhibitor: 90.3*; Sm TGR block: -8.1%

What do the screens show for `CCOc1ccccc1/C=N/Nc1ccccc1[N+](=O)[O-]`?
Giardia FBPA inh: 1.9%; CHX counter: -1.6; LmPK inhibitor: -7.8%; Tb PYK inh: -3.0%; Shiga inhibitor: -18.4; Sm TGR block: 0.7%

What do the screens show for `O=S1(=O)CCC(NC(=S)Nc2ccc3ccccc3c2)C1` (stereo not given)?
Giardia FBPA inh: -2.6%; CHX counter: 27.1*; LmPK inhibitor: 3.3%; Tb PYK inh: -5.1%; Shiga inhibitor: 43.0*; Sm TGR block: -34.5%

Results for Cc1ccc(-c2nc(CS(=O)(=O)CC(=O)Nc3cc(F)ccc3F)c(C)o2)cc1 ?
Giardia FBPA inh: 4.8%; CHX counter: -0.8; LmPK inhibitor: 1.2%; Tb PYK inh: 4.5%; Shiga inhibitor: -4.1; Sm TGR block: -3.1%

What do the screens show for `CN(C)c1nnc(-c2ccc(Cl)cc2)o1`?
Giardia FBPA inh: 1.8%; CHX counter: 39.0*; LmPK inhibitor: -4.3%; Tb PYK inh: 3.3%; Shiga inhibitor: 48.7*; Sm TGR block: inconclusive
